Screening data: PubChem BioAssay, National Center for Advancing Translational Sciences (NCATS)
IMPase Li cell – cell-permeable IMPase inhibitors with lithium potentiation; AID 1457; Potency, µM (top dose mostly 59.4 µM), for inactives: at the highest dose activity, negative = IMPase inhibition, hits mostly inhibitors; hit rate 0.35% among 210,000; CHO-M1 cells, IP1 TR-FRET (IP-One), carbachol + lithium;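 note: IP1 builds up when IMPase is blocked and the TR-FRET signal falls; potency is the fitted concentration of half-maximal effect; plate controls were basal vehicle for no effect and high inhibitor control for full effect; nearly all actives have a fitted effect of over 50% in size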
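Lithium-sensitised IP1 accumulation assay; M1-expressing CHO cells treated 30 min at 37C with compound. Competitive antibody detection by time-resolved FRET followed a 10 min room-temperature lysis step.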
12-hLO inh – blocks human 12-lipoxygenase activity; purified 12-hLO, xylenol orange hydroperoxide absorbance; Potency, µM (highest dose often 57.1 µM), without a hit: at the highest dose activity change, negative = inhibition, hits mostly inhibitors; hit rate 0.12% among 150,000; AID 1452; note: potency is the fitted concentration of half-maximal effect; nearly all actives have a fitted effect of over 55% in size
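Purified human 12hLO (150 nM final) was preincubated with compounds for 15 min at room temperature in 25 mM Hepes pH 7.0, 0.01% Triton X-100, then reacted with 40 uM arachidonic acid for 30 min. Hydroperoxide was detected with ferrous iron/xylenol orange.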
HPGD block – HPGD (human) dehydrogenase inhibition; P15428; AID 894; hit rate 4.3% among 150,000; Potency, µM, for inactives: top-dose activity change, negative = inhibition, most hits filed as inhibitors; purified HPGD, NADH fluorescence kinetic, PGE2 substrate; active = well fitted inhibition curve with a large enough effect, not every such curve was filed as active; inconclusive = small, poorly fitted or top-dose-only effect, or another doubt; inactive = no such curve, though single readings can be large or run the other way; note: potency is the fitted concentration of half-maximal effect
Target sequence (P15428 whole entry, looked up): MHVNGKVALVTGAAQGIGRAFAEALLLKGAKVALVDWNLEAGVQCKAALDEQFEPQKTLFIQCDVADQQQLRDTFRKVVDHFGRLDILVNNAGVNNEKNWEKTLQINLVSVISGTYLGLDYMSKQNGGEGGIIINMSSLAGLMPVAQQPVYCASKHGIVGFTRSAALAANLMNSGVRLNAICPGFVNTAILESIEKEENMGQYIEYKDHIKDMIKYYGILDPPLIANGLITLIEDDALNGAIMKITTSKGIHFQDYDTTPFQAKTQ
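20 nM HPGD preincubated 15 min at room temperature with compound in 50 mM Tris-HCl pH 8, 0.01% Tween 20. Started with 1 mM NAD+ and 30 uM prostaglandin E2; NADH fluorescence (360/450 nm) read 5 times over 30-s intervals, last minus first.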
ALDH1A1 inh – blocks purified human ALDH1A1 activity | P00352 | Purified ALDH1A1, NADH fluorescence, propionaldehyde substrate | Potency, µM (doses to about 75.3 µM), without a hit: top-dose activity, negative = inhibition, actives largely listed as inhibitors | hit rate 7.3% among 220,000 | AID 1030; active = well fitted inhibition curve with a large enough effect, not every such curve was filed as active; inconclusive = small, poorly fitted or top-dose-only effect, or another doubt; inactive = no such curve, though single readings can be large or run the other way;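 note: potency is the fitted concentration of half-maximal effect; plate controls were no enzyme wells and a reference inhibitor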
IMPase inh – IMPase inhibition in cells; P97697; CHO-M1 cells, IP1 accumulation, HTRF TR-FRET ratio; inhibition (IP1 accumulation), % at 46.1 µM; 120,000 tested, under 10 active; active = well fitted curve in the direction sought with a large enough effect in the signal ratio, not every such curve was filed as active; inconclusive = small, poorly fitted or top-dose-only effect, or a change in a side signal; inactive = no such curve, though single readings can be large or run the other way; the % refers to the signal ratio;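 note: cells stimulated with carbachol in lithium chloride buffer; plate controls were DMSO basal wells for no effect and reference inhibitor wells for full effect; higher means more IMPase inhibition seen as more IP1 and lower FRET ratio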
Target sequence (P97697 whole entry, looked up): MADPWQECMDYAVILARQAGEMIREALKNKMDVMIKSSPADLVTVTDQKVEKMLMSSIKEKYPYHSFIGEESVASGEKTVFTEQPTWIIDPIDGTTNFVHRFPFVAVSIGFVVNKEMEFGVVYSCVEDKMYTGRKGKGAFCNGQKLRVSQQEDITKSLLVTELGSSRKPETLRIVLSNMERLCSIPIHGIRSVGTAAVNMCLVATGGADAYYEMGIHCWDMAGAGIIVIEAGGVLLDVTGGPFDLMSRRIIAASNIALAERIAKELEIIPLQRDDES
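The IP-One HTRF competitive assay in carbachol-stimulated CHO-M1 cells quantifies cellular IP1. Compounds spanned up to 46 uM final, and activity is expressed as AC50 from concentration-response fits of the ratio and donor data.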
NPSR antag – neuropeptide S receptor (human) antagonism, cAMP; CHO-NPSR cells, cAMP TR-FRET, antagonist mode; hit rate 1% among 220,000; Q6W5P4; Potency, µM (top dose mostly 38.3 µM), for inactives: at the highest dose activity change, negative = inhibition, hits mostly inhibitors; note: potency is the fitted concentration of half-maximal effect; nearly all actives have a fitted effect of over 50% in size
* marks the source's active call; other numbers are inactive results; ? = inconclusive; . = not tested or not shown; [ ] = dose if it differs, or a comment. Rows were chosen to be rich in hits. Some 8.9% of all compounds tested hit in one or more screens of this group. Unless noted, calls come from the whole dose curve; as a rule, active = well fitted curve in the direction sought with a large enough effect; inconclusive = small, poorly fitted or top-dose-only effect, or another doubt; inactive = no such curve, though single readings can be large; an effect the other way counts as inactive or inconclusive. Unless noted, % is set by controls: 0 for no effect and ±100 for the full control effect.

SMILES | IMPase Li cell | 12-hLO inh | HPGD block | ALDH1A1 inh | IMPase inh | NPSR antag
Cc1[nH][nH]c(=O)c1[C@@H](c1ccccc1[N+](=O)[O-])C(C#N)C#N | . | . | . | 25µM* | . | 42%
CCCCOc1ccc(C(=O)CCN2CCOCC2)cc1 | 4% | . | . | 0.28µM* | . | 8%
COc1ccccc1-n1cccc1C=O | 4% | . | . | 0% | . | -17%
CCc1ccc(C(=O)NC(=S)Nc2ccc3c(c2)OCCO3)cc1 | 16% | 14µM* | -15% | 18µM* | -1 | -2%
O=C(NCc1ccccc1)c1ccc(OC2CSC2)cc1 | 24%[38.3 µM] | 0% | -18% | 3% | 8 | -14%[46.1 µM]
Cc1ccc(S(=O)(=O)N2CCN(C(=O)CN3CCc4ccccc4C3)CC2)cc1 | 15%[38.3 µM] | -15% | -6% | 14µM* | -1 | -4%[46.1 µM]
O=C(CN1CCOCC1)N/N=C/c1cc2ccccc2nc1Cl | 8%[38.3 µM] | 5% | ? | ? | 11[1.84 µM] | -1%[46.1 µM]
C=CCN(c1ccccc1Cl)S(=O)(=O)c1cccc(C(=O)NCCc2ccc(OC)cc2)c1 | 4% | -4% | -16% | ? | . | -33%
c1ccc2c(Cn3nnc4ccccc43)cccc2c1 | 29%[38.3 µM] | -5% | 28µM* | ? | 25 | -10%[46.1 µM]
O=C(c1ccco1)n1nc(-c2ccco2)nc1SCc1ccccc1 | 20%[38.3 µM] | 7% | ? | -5% | 2 | 4%[46.1 µM]
O=C(/C=C/c1cccc2ccccc12)N1CCOCC1 | . | . | . | . | . | -2%
COc1ccc(-c2ccc(/C=C3/C(=N)N4C=CSC4=NC3=O)o2)c([N+](=O)[O-])c1 | 9% | -1% | ? | 7% | -7 | -14%
Fc1ccc(-c2csc3[n+]2CCS3)cc1 | 7% | 3% | 2% | -7% | 11 | 8%[46.1 µM]
S=C(NCCC(c1ccccc1)c1ccccc1)Nc1cccc(Cl)c1 | 14%[38.3 µM] | 16µM* | -14% | ? | 13 | ?
O=C(CSc1nnc2ccccn12)Nc1ccc(S(=O)(=O)N2CCOCC2)cc1 | 15% | . | . | 25µM* | . | 3%
CC1(C)CC(=O)C(C=NCCN2CCN(C(=O)c3ccccc3)CC2)=C(O)C1 | -7%[38.3 µM] | 7% | -10% | -38% | 1 | -6%[46.1 µM]
CCOC(=O)c1ccc(-c2c(C(=O)OCC)oc3cc(O)c(CC)cc3c2=O)o1 | 37%[38.3 µM] | -8% | -17% | 10µM* | 10 | ?
CCCNc1nc(C)cc(-c2cc(-c3ccccc3)on2)n1 | . | . | . | . | . | 4%
O=C1COc2ccc(C(=O)C[n+]3cccc(O)c3)cc2N1 | . | . | . | 20µM* | . | -31%
CCOC(=O)N1CCC(N2C(=O)c3ccccc3C2Nc2ccc(S(=O)(=O)N3CCCCC3)cc2)CC1 (centres undefined) | 13% | . | . | 25µM* | . | 10µM*
Cc1ccc(/C=C2\Oc3c(ccc(O)c3CN3CCN(CCO)CC3)C2=O)cc1 | -11% | . | . | ? | . | 10µM*
Cc1ccc(C)c(-n2c(=O)c(C#N)cc3c(=O)n4ccccc4nc32)c1 | -25% | . | . | ? | . | -13%
O=C(Nc1cnc2ccccc2c1)c1ccco1 | 12%[38.3 µM] | -10% | -12% | -11% | -6 | -7%[46.1 µM]
O=C(/C=C/c1ccc([N+](=O)[O-])cc1)N(c1ccccn1)C1CCCCC1 | 18% | . | . | 13µM* | . | -25%
Nc1[nH]nc2nc3ccccc3nc12 | 45% | -3% | -7% | 0% | ? | .
Cc1ccc(NC(=O)CNc2ccccc2CN(C)C2CCCCC2)cc1 | 8% | . | . | 20µM* | . | -20%
CC(C)N(CC(=O)Nc1ccc(Cl)cc1C(F)(F)F)C(=O)CCl | 5% | . | . | 1.8µM* | . | -7%
CC(=O)c1ccc(CCCCCCCCCC(=O)O)s1 | ? | -8% | -17% | 20% | ? | 8%[46.1 µM]
